# Reference: the supplement of paper PMC11417369
# ± gives the standard deviation of the averaged measurements. Whole data set: some 25,000 sequences, median “ln(normalized median fluorescence intensity)” near 7.9, cut for the highest 2% near 11. The sample holds the highest values, similar sequences and a random draw of the others, so the mix is not that of the screen.
# Tested on: PfAP2-I AP2 domain 3 (GST-tagged)
# Test: gcPBM binding intensity (ln(normalized median fluorescence intensity)); higher = stronger DNA binding
# How it was run: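 The highest Masliner-normalised natural-log median intensity across replicate spots of either probe orientation is reported as binding intensity. GST-tagged P. falciparum DNA-binding domains expressed in E. coli were applied for 1 h to an Agilent 4 × 180k array of primer-extended double-stranded 36-bp intergenic genomic probes plus negative controls, and bound protein was detected with Alexa488 anti-GST antibody and scanned at 488 nm.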
row,Sequence,gcPBM binding intensity (ln)
1,TTTTTGTAAAATAAACGTACAAAACAATTGTTCATT [XGTACX_site6537],7.82 ± 0.4
2,GAATGTAAATATTAAAGTACACAGAATATATCTTCA [XGTACX_site8149],7.79 ± 0.16
3,AAATGTGCATTATGTTGTACAGTCGAAATTTTTTTT [XGTACX_site3812],11.1 ± 0.62
4,ACCCATTGCTCACGTGCACACATAGAAAAATAATTC [CACACA_site4389],10.7 ± 0.16
5,TTTTCTTAAAAAATCAAACACACATATATATATACA [CACACA_site2297],7.6 ± 0.51
6,GAAAATAAAATATTAGTGCATTATTTGATCAATAAT,11.3 ± 0.73
7,TGTGTCCATTGAACAGTGCAATAAAAACTTTTACAT,11.2 ± 0.59
8,TATATATATATATATGTGCACATATTTATATGTTTT,9.85 ± 0.22
9,TGAATAAATAAACACACACACATATATATATCTGTA [CACACA_site4184],7.59 ± 0.4
10,AAACAAAAAAGTAAGAAAAGGGATGATTGGATCCAA [CACACA_negctrl_site1230],7.35 ± 0.78
11,CCTACAATTCGTAATACACACACATATATATATATA [CACACA_site9251],9.29 ± 0.25
12,TATTTATAAATATGTGTGCACAATTTATTTTATAAT,11 ± 0.26
13,CATGAGGTATAAAAGGTGCAAATTAATGAGAACATT,11.1 ± 0.36
14,TATATTCTTTATAGGTGTACTTAATAAATAAAAAAT [XGTACX_site5378],8.11 ± 0.23
15,TGTGTATATCGATAAAGTACATTTGAAAAGTGACTT [XGTACX_site6957],7.62 ± 0.51
16,TTTTTTTGTTGTTGTTGTACGATATTTTCCTTATCA [XGTACX_site2375],7.93 ± 0.54
17,TATTCCTATATAAAGACACACATATGTAACTACGAT [CACACA_site4139],7.68 ± 0.59
18,TATTATATTGTTCATTTACACTTTCATTTTAAAAAA [CACACA_negctrl_site260],8.05 ± 0.54
19,CCCTTTTATTAAAATTCACACACATAAATTTTTATA [CACACA_site8611],8.06 ± 0.41
20,TAAAAAATAAAATACACACACATATTTATATTTATA [CACACA_site6737],7.41 ± 0.4

row,Sequence,gcPBM binding intensity (ln)
1,ATATTTTACAAATGCACACATAATTTTTTTTTTTTT [CACACA_site2763],9.33 ± 0.099
2,ATTTTTTTACTGTAACCATATTTTTCCCTTTTATTC [CACACA_negctrl_site1143],7.95 ± 0.79
3,TTACGCGCTTATTACACACACATACAAATAAGGATT [CACACA_site3486],8.06 ± 0.47
4,AAGTGCATATTATTCACACATAATAATTGTATACCT [CACACA_site5965],10.3 ± 0.47
5,TGCATAAATTTATGCACACATAAAAAAAAAAAAAAA [CACACA_site2923],10 ± 0.64
6,TATAAATTAAAATCAGTGCATATTTTGAAAAACCTC,9.19 ± 0.41
7,ACAAAACGAACATACGCATGTGTGTACATTAATATA [TGCATGCA_site922],8.14 ± 0.099
8,ATCCTGAACAGAATATGTATAAACAGAAGGAAACAA [CACACA_negctrl_site1805],7.92 ± 0.54
9,TTTTTTTTTTTTTTGTGTACTAATATTATAAATTTT [XGTACX_site4405],8.14 ± 0.3
10,TTTTTTTTTTTTTTTGTGCACAATTATTTCAATTTT [GTGCAC_site9884],10.9 ± 0.79
11,ATATATATATATGTAGTGCATTTTATATATAATATT,9.875 ± 0.035
12,GTAGACATTATAATGGTGCAAAAAAATTAACAAAAA [GTGCAC_site9891],10.9 ± 0.3
13,TAATATATTATAAACACATGCACATTAATAATAACT [TGCATGCA_site708],8.08 ± 0.58
14,AAAATAAAATAAAAGTGTACGTTTTAAGAACATTGA [XGTACX_site2382],7.76 ± 0.48
15,ACTAGACAAAATATAATGCACACTATTATTTTTATT [CACACA_site2726],10.9 ± 0.65
16,ATATATATATATATATGTACATACATACAATCATAT [XGTACX_site6410],9.38 ± 0.54
17,GCTGAAAGGATAAAGGTGCATATTTTTTAAAAAATT [GTGCAC_site9487],10.4 ± 0.28
18,TATTTATATGTATATACATGCACATATATATGAAAC [TGCATGCA_site1005],8.35 ± 0.57
19,TGCTTATATATACGTGCACACATATATATAAGATAT [CACACA_site8516],10.9 ± 0.11
20,TATTTTGCAAAATGTGCATGTTGTGTATTATGTGAC [TGCATGCA_site59],8.97 ± 0.51

row,Sequence,gcPBM binding intensity (ln)
1,TAATTAATTTATTAGTTGCACTGTACCATTAGAGTA,9 ± 0.11
2,AAGGAGAAATATTGCACACGTGCAAAATGGTATGAG [CACACA_site259],11.1 ± 0.35
3,AAGTTTAAAATCTTTGCACACATATAAATAAATATA [CACACA_site2554],8.94 ± 0.12
4,TGTATTAAAAATTTGGTGCAACTTTTACATAATAAT,9.49 ± 0.18
5,TTAATTATTATATAAGTGCAATAATAAAAAGTTGTA [GTGCAC_site9552],10.7 ± 0.76
6,AATATATATATATGTGCACACATATATAATATGTAT [CACACA_site716],9.2 ± 0.58
7,TAAAAATATTTTCATTGTACATATATATAAATATAT [XGTACX_site1123],7.59 ± 0.3
8,AACCCTTTTGATTTTTCTTTTTTTTTTTTTTTAAAT [CACACA_negctrl_site1667],7.5 ± 0.69
9,TAATCATAAAAAAATACACACATATAAAATATAGAT [CACACA_site7020],7.51 ± 0.63
10,ATATATAACGGGCACACACACATTTACGTATGAATA [CACACA_site1833],8.31 ± 0.49
11,GTACACCTATAATATACACACAACAAATATGCACAT [CACACA_site6603],9.64 ± 0.39
12,AATATATTGCACCATTGGACCTGAATAATTCTTCCA [CACACA_negctrl_site1071],11.8 ± 0.81
13,CATTTATATAAAAGAACACACATATAAAATATTATT [CACACA_site3601],7.66 ± 0.52
14,AATGCTATCATTAATGCACACATTTAAAATTAATAT [CACACA_site3548],11 ± 0.55
15,AATTTATAAGAATAAAGTACTAAAGATACAACTTTA [XGTACX_site7153],7.53 ± 0.4
16,TTAAACTTGTTTTGGATGCACTATATAATTCATTTT [GTGCAC_site9549],9.45 ± 0.15
17,TATGATGATGAATAACGTACAAAAAAATTAATCACC [XGTACX_site6794],8.16 ± 0.49
18,ATTAGTATAATGTAACTTAGTTAATAGTGCTAATAT [CACACA_negctrl_site764],9.54 ± 0.4
